Hit rate of the full screen: of about 220,000 compounds, about 770 (0.35%) were called active. About 15% were inconclusive and are not listed. No stated cut-off is given here; in the data, active means binding response below about 49% or above about 150%; inconclusive means no clear call, values can overlap the other calls; inactive means in between. Many of the other results were omitted from the sample, so actives are more common in it than they were. Residues, ends and D or L forms follow the SMILES beside them. *: point of attachment. OPac = O=C(CO*)c1ccccc1; Bz = O=C(c1ccccc1)*
target: Guanine nucleotide-binding protein G(o) subunit alpha (Homo sapiens) (UniProt P09471); assay: compounds changing RGS7 association with Galphao – biochemical, multiplexed bead flow cytometry, primary screen (AID 1439); conditions: at 10 µM, actives lie on both sides;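 further: fluorescent Galphao held in activated GDP-AlF4 state binding bead-coupled RGS7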
Sequence (P09471 whole entry, looked up): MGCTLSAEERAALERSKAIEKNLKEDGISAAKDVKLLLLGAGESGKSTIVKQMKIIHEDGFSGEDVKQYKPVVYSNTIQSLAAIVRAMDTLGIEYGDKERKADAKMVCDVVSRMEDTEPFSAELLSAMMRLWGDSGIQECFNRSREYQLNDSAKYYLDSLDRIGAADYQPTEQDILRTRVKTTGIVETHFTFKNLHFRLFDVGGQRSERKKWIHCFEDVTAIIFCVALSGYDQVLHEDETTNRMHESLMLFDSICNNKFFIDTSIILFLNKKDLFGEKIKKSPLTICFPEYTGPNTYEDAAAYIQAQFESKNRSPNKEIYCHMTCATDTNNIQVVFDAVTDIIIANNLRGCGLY

Row | Compound | binding response (% of control)
1 | O=C(Nc1ccc(-n2ccnc2P(=O)(O)c2ccccc2)cc1)c1ccccc1Br | 152% (active)
2 | Cc1ccc(-c2cc(C(F)(F)F)n3ncc(C(=O)N4CCCCC4c4cccnc4)c3n2)cc1 (stereo unspecified) | 100% (inactive)
3 | Cc1cc(C)n2nc(C(=O)N(C)C(c3ccccc3)c3ccccc3)nc2n1 | 99% (inactive)
4 | Cn1c(=NC(=O)C2CC2)sc2cc(F)cc(F)c21 | 95.6% (inactive)
5 | CC(C)OCCCNC(=S)N1CCC(C(=O)c2ccc3c(c2)OCCO3)CC1 | 105% (inactive)
6 | COC(=O)CNC(=O)c1ccc(OC2CCN(C(=O)C3CC3)CC2)cc1 | 105% (inactive)
7 | Cc1cc(C)n(CC(O)CN(c2ccccc2)S(=O)(=O)c2ccc3ccccc3c2)n1 (stereo unspecified) | 1.45% [inhibitor] (active)
8 | Clc1ccc(C2CC(c3cccs3)n3ncnc3N2)cc1Cl (stereo unspecified) | 99.3% (inactive)
9 | Cc1cccc2c1N(CCOc1ccccc1)C(=O)C2=O | 86.4% (inactive)
10 | Cc1cccc(C)c1NC(=O)Nc1ccccc1-n1ccnc1 | 99.6% (inactive)
11 | COc1ccc(C2=NOC(COC(=O)c3ccc4ccccc4n3)C2)cc1 (stereo unspecified) | 97% (inactive)
12 | CN(C)c1ccc2c(=O)[nH][nH]c(=O)c2c1 | 104% (inactive)
13 | Cc1c(C(=O)Nc2ccccc2Cl)oc2ccc(S(=O)(=O)N3CCC4(CC3)OCCO4)cc12 | 103% (inactive)
14 | NS(=O)(=O)c1ccc(NC(=S)NNC(=O)c2cccs2)cc1 | 109% (inactive)
15 | CCCCCCCNc1nc(Cl)nc(NCCO)n1 | 93.6% (inactive)
16 | COc1ccc(/C(O)=C2\C(=O)C(=O)N(Cc3ccco3)C2c2ccc(OC)cc2OC)cc1 (stereo unspecified) | 98.7% (inactive)
17 | Cn1c(=NC(=O)c2ccco2)sc2cccc(F)c21 | 103% (inactive)
18 | CCCC(=O)n1nc(-c2ccccc2)nc1N | 23.4% [inhibitor] (active)
19 | N#Cc1nc(Cc2ccccc2)oc1NCCc1ccccc1 | 102% (inactive)
20 | CC(=O)NC1C(OCc2ccccc2)OC(COC(C)=O)C(OC(C)=O)C1OC(C)=O (stereo unspecified) | 99.5% (inactive)
21 | CN1CCN(S(=O)(=O)c2ccc(N3CCN(S(=O)(=O)c4cccs4)CC3)nc2)CC1 | 95.4% (inactive)
22 | Cc1cccc(NC(=S)N2CCCC(c3nc4ccccc4[nH]3)C2)c1 (stereo unspecified) | 106% (inactive)
23 | COc1ccc(Br)cc1/C=N/NC(=O)c1cccc(S(=O)(=O)N2CCOCC2)c1 | 112% (inactive)
24 | O=C(C1CCN(C2CCN(Cc3ccc4cc(F)ccc4n3)CC2)CC1)N1CCCC1 | 106% (inactive)

Row | Compound | binding response (% of control)
25 | Cc1ccc(N=Nc2c(C)[nH]n(-c3ccccc3)c2=O)cc1 | 100% (inactive)
26 | CC1CC(C)CN(CCC(=O)Nc2ccc3c(c2)CCC3)C1 (stereo unspecified) | 104% (inactive)
27 | COc1ccc(C2CC(c3ccccc3)Nc3ncnn32)cc1 (stereo unspecified) | 93.2% (inactive)
28 | CN(c1ccccc1)c1ccc(/C=c2\s/c(=C(/C#N)C(=O)C(C)(C)C)n(Cc3ccco3)c2=O)cc1 | 421% (active)
29 | O=C(Nc1cccc(F)c1)c1coc(=O)c(Br)c1 | 45.3% [inhibitor] (active)
30 | Cc1cc2c(c(=O)n1Cc1ccco1)C(c1ccccc1)C(C#N)=C(N)O2 (stereo unspecified) | 101% (inactive)
31 | O=C(Nc1ccn(Cc2ccc(F)cc2)n1)c1ccncc1 | 100% (inactive)
32 | CCC(=O)NC(=S)Nc1ccc(NC(=O)c2ccco2)c(Cl)c1 | 102% (inactive)
33 | Cc1ccc(CN2CCN(Cc3ccccc3-c3ccco3)CC2CCO)o1 (stereo unspecified) | 90.6% (inactive)
34 | COc1cccc(C(=O)NNC(=O)c2ccccc2Br)c1 | 99% (inactive)
35 | NC(=O)c1ccc(CN2CCC(Cc3ccccc3)CC2)cc1 | 99.1% (inactive)
36 | CCc1nnc(NS(=O)(=O)c2ccc(NC(=S)NC(=O)c3cccs3)cc2)s1 | 96.9% (inactive)
37 | O=[N+]([O-])c1ccc2c(c1)C(N1CCOCC1)/C(=C/C1(O)CCCCC1)O2 (stereo unspecified) | 100% (inactive)
38 | COc1cc2c(cc1OC)CN(C(=O)c1cc(=O)c3ccccc3o1)CC2 | 97.6% (inactive)
39 | CCOC(=O)C1C(c2ccc(Cl)cc2)NC(=S)NC1(O)C(F)(F)F (stereo unspecified) | 103% (inactive)
40 | CC(=O)Nc1ccc(NC(=O)COc2ccccc2C(=O)Nc2cccc(Cl)c2Cl)cc1 | 94.1% (inactive)
41 | COc1ccccc1C(=O)n1nc(-c2ccccc2)nc1N | 100% (inactive)
42 | CCOC(=O)c1ccc(N2C(=O)CC(N3CCN(C(=O)c4ccccc4)CC3)C2=O)cc1 (stereo unspecified) | 99.4% (inactive)
43 | CS/C(=C\[N+](=O)[O-])Nc1ccc(C)cc1 | 106% (inactive)
44 | CCCn1c(NC(=O)C23CC4CC(CC(O)(C4)C2)C3)nc2ccccc21 | 104% (inactive)
45 | CC(C)(O)C#Cc1ccc(C(=O)N2CCC(C(N)=O)(N3CCCCC3)CC2)cc1 | 101% (inactive)
46 | Cc1ccccc1CN1CCN(C(=O)c2cccc(F)c2)CC1 | 105% (inactive)
47 | Cc1ccc(N(CC(O)CN2CCCC2)S(=O)(=O)c2ccccc2)cc1 (stereo unspecified) | 99.4% (inactive)
48 | CCN1CCN(Cc2c(O)ccc3c(=O)c(-c4ccc(OC)c(OC)c4)c(C(F)(F)F)oc23)CC1 | 97.2% (inactive)

Row | Compound | binding response (% of control)
49 | CCOC(=O)CSc1nc2c(sc(=S)n2CCc2ccccc2)c(=O)n1Cc1ccco1 | 113% (inactive)
50 | Cc1cc(C2=NNC(=Nc3ccc(S(=O)(=O)N4CCOCC4)cc3)SC2)c(C)n1CC1CCCO1 (stereo unspecified) | 104% (inactive)
51 | CCCC1C(c2ccccc2)C(C#N)(C#N)C2(C#N)CC1(N)NC2=O (stereo unspecified) | 152% (active)
52 | Cc1ccc(NC(=O)CN2CCCCC2)c2c1CC(C)(C)O2 | 103% (inactive)
53 | COc1ccc(CCC(=O)OCC(=O)Nc2ccc(C)c(S(=O)(=O)N(C)C)c2)cc1 | 45.2% [inhibitor] (active)
54 | Cc1ccccc1NC(=O)Cn1c(=O)n(CC2CCCO2)c(=O)c2ccccc21 (stereo unspecified) | 106% (inactive)
55 | O=C(CN1C(=O)NC2(CCCCCC2)C1=O)NC1CC1 | 123% (inactive)
56 | S=C(Nc1cccc(Br)c1)N1CCn2cccc2C1c1cccnc1 (stereo unspecified) | 102% (inactive)
57 | C=CCn1c(=NC(=O)c2cccs2)sc2cc(NC(C)=O)ccc21 | 152% (active)
58 | CCC(C)CN1CCC(CO)(Cc2ccccc2Cl)CC1 (stereo unspecified) | 103% (inactive)
59 | O=C(CN1CCCCCC1)N1c2ccccc2Sc2ccc(C(F)(F)F)cc21 | 89.4% (inactive)
60 | Nn1c(SCC(=O)Nc2nccs2)nncc1=O | 102% (inactive)
61 | CCCn1c(SCC(=O)N2CCc3ccccc32)nnc1-c1ccncc1 | 96% (inactive)
62 | Cc1ccc(Cn2ccc(NC(=O)c3cc(C(C)C)on3)n2)cc1 | 43.9% [inhibitor] (active)
63 | CC(=O)Nc1ccc(/C=N/NC(=O)c2cccs2)cc1 | 99.9% (inactive)
64 | CC(=O)c1ccc(NC(=O)C(C)N(C)CC(=O)Nc2ccccc2Cl)cc1 (stereo unspecified) | 98.2% (inactive)
65 | COc1ccc(C(=O)COC(=O)c2ccc3ccccc3n2)cc1 | 39% [inhibitor] (active)
66 | CCC(=O)Nc1nc(OC)cc(OC)n1 | 99.2% (inactive)
67 | O=C(NC1CCCC1)C(c1ccc(N2CCOCC2)cc1)N(C(=O)c1ccco1)c1ccccc1F (stereo unspecified) | 95.4% (inactive)
68 | O=C(O)c1ccccc1-c1ccccc1C(=O)NCc1cccnc1 | 104% (inactive)
69 | O=C(NCc1ccco1)C(=O)c1cn(CC(=O)N2CCCCCC2)c2ccccc12 | 93.9% (inactive)
70 | COCCNc1nc2nonc2nc1N(C)Cc1ccc(C)cc1 | 101% (inactive)
71 | CCCn1nnnc1NC(=O)COc1ccc(Cl)cc1C | 17.1% [inhibitor] (active)
72 | CCOCCCNCc1ccc(OCc2ccc(F)cc2)c(OC)c1 | 103% (inactive)

Row | Compound | binding response (% of control)
73 | C=CCn1c(Cn2nnc3ccccc32)nnc1SCC(=O)N/N=C/c1cc(Br)cc(OC)c1O | -19.4% [inhibitor] (active)
74 | NC(=O)C1(N2CCCCC2)CCN(C(=S)Nc2ccc(Cl)cc2)CC1 | 108% (inactive)
75 | Cn1c(=O)c2c(n(Cc3ccccc3)c1=O)NC(=O)C2CC(=O)N1CCc2ccccc2C1 (stereo unspecified) | 13.5% [inhibitor] (active)
76 | Cc1cc(C)n(CCNCc2c(C(=O)N3C[C@@H](C)O[C@@H](C)C3)nc3ccc(Cl)cn23)n1 | 98.3% (inactive)
77 | CCN(CC)S(=O)(=O)c1ccc(N2CCCC2)c(NS(=O)(=O)c2cccs2)c1 | 103% (inactive)
78 | O=C(Cc1c[nH]c2ccccc12)OCCOC(=O)Cc1c[nH]c2ccccc12 | 95% (inactive)
79 | CCOC(=O)C1=NOC(Cn2cc(C(C)=O)c(=O)[nH]c2=O)C1 (stereo unspecified) | 100% (inactive)
80 | CCn1cc(C(=O)NCCCN2CCCCCC2)c(=O)c2cc(S(=O)(=O)N3CCc4ccccc4C3)ccc21 | 103% (inactive)
81 | COc1cc(CCC(=O)OCC(=O)Nc2cccc(S(N)(=O)=O)c2)cc(OC)c1OC | 91.7% (inactive)
82 | Cc1cnc(C(=O)N2CCCC(C(=O)c3ccc(C(F)(F)F)cc3)C2)cn1 (stereo unspecified) | 107% (inactive)
83 | COC(=O)c1ccccc1OCC(=O)N1CCN(c2ccc(Cl)cc2)CC1 | 290% (active)
84 | COc1ccc(OC)c(/C=N/NC(=O)CSc2nnc(C)n2-c2ccccc2)c1 | 105% (inactive)
85 | O=C(OCC1O[C@@H](OC(=O)c2cc(O)c(O)c(O)c2)[C@@H](OC(=O)c2cc(O)c(O)c(O)c2)[C@@H](OC(=O)c2cc(O)c(O)c(O)c2)[C@@H]1OC(=O)c1cc(O)c(O)c(O)c1)c1cc(O)c(O)c(O)c1 (stereo partly specified) | 20.5% [inhibitor] (active)
86 | O=C(CCn1ccc([N+](=O)[O-])n1)Nc1nccs1 | 97.4% (inactive)
87 | O=C(OCC(=O)N1CCOCC1)c1ccc(N2CCOCC2)c([N+](=O)[O-])c1 | 102% (inactive)
88 | O=S1(=O)CCC(NC(=S)SCc2ccccc2Br)C1 (stereo unspecified) | 97.5% (inactive)
89 | CN(C)C(=O)CSc1n[nH]c(-c2ccco2)n1 | 107% (inactive)
90 | CC(=O)NC(Cc1ccc(F)c(F)c1)C(=O)NC1CCN(C(=O)c2ccc(C)cc2)CC1 (stereo unspecified) | 95.6% (inactive)
91 | N/C(=N/O)c1cccn1Cc1ccccc1[N+](=O)[O-] | 99.3% (inactive)
92 | CCn1c(=N)n(CC(=O)c2cccc(OC)c2)c2ccccc21 | 96.8% (inactive)
93 | Cc1ccccc1CS(=O)(=O)CC1(O)CCN(C(=O)c2cccc(C(F)(F)F)c2)CC1 | 157% (active)
94 | Cc1cc(C)n2nc(SCC(=O)NC(=O)NCc3ccco3)nc2n1 | 102% (inactive)
95 | Clc1cccc(-c2nc(NCC3CCCO3)c3ccccc3n2)c1 (stereo unspecified) | 99.5% (inactive)
96 | O=C(CNC(=O)c1ccccc1)NCC(=O)OCC(=O)c1ccccc1 (Bz-Gly-Gly-OPac) | 113% (inactive)

Source: PubChem BioAssay AID1439 (NMMLSC, 2008)
